High-throughput results as filed in PubChem BioAssay.
Shown are actives, neighbours in structure and some others; about 12% of the full set was active somewhere.
Sfp inh – Sfp phosphopantetheinyl transferase inhibition; Q9F4F7; Biochemical Sfp PPTase activity, qHTS; Potency, µM, without a hit: largest response in the series, negative = inhibition, usual class: inhibitors; 310,000 compounds, 3.5% hits;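 note: the enzyme is Sfp with the accession as filed and its product quenches rhodamine fluorescence; 0% = enzyme reaction without inhibitor and -100% = no enzyme wells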
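Buffer: 50 mM Hepes-Na pH 7.6, 10 mM MgCl2, 0.01% Nonidet P-40, 0.01% BSA. Enzyme 15 nM, pre-exposed to compound 15 min; substrates then added and fluorescence change tracked over 30 min.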
G9a block – inhibitors of human histone lysine methyltransferase G9a | 350,000 compounds, 8.8% hits | Potency, µM (top dose mostly 102 µM), without a hit: at the highest dose activity, negative = inhibition, hits mostly inhibitors | G9a H3K9 monomethylation, AlphaScreen, 2 h | Q96KQ7; note: % is set by controls: 0 for no effect and ±100 for the full control effect; nearly all actives have a fitted effect of over 75% in size
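Signal arises when biotinylated H3K9 peptide, once monomethylated, bridges streptavidin donor and antibody-captured acceptor beads. Enzyme at 20 nM was preincubated 15 min with test compounds; peptide 500 nM and SAM 20 uM then reacted for 2 h.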
L3MBTL1 inh – inhibitors of human L3MBTL1; Potency, µM (highest dose often 57.1 µM), inactives show at the highest dose activity, negative = inhibition, hits mostly inhibitors; 230,000 compounds, 0.66% hits; Q9Y468; AID 485360; AlphaScreen L3MBTL1–H3K9me1 peptide binding; note: % is set by controls: 0 for no effect and ±100 for the full control effect; nearly all actives have a fitted effect of over 60% in size
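AlphaScreen assay: L3MBTL1 (50 nM final) was preincubated 30 min at room temperature with biotinylated H3(1-15)K9me1 peptide (75 nM final), then 30 min with library compounds; streptavidin donor and nickel chelate acceptor beads (10 ug/mL final) added, 30 min dark.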
JMJD2A Tudor – JMJD2A Tudor domain (human) inhibition | AlphaScreen JMJD2A-Tudor / H3K4me3 peptide binding | Potency, µM (doses to about 114 µM), for the others: top-dose activity change, negative = inhibition, most hits filed as inhibitors | 390,000 compounds, 4.4% hits; note: % is set by controls: 0 for no effect and ±100 for the full control effect; nearly all actives have a fitted effect of over 50% in size
HP1b chromo inh – HP1-beta chromodomain-methylated histone interaction inhibition; AlphaScreen HP1-beta / biotin-H3K9me3 peptide binding; Potency, µM (titrated, usually from 114 µM), for the others: top-dose activity change, negative = inhibition, most hits filed as inhibitors; P83916; AID 540317; 390,000 compounds, 0.56% hits; note: nearly all actives have a fitted effect of over 70% in size
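HP1-beta protein (50 nM final) preincubated 30 min at room temperature with biotinylated H3(1-18)K9me3 peptide (50 nM) in PBS pH 7.4, 0.01% Tween-20, then compound added for 30 min. AlphaScreen streptavidin donor/nickel chelate acceptor beads (10 ug/mL final), 30 min dark, luminescence read.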
BAZ2B inh – blocks human BAZ2B; Q9UIF8; AlphaScreen BAZ2B-H3K14Ac peptide displacement; Potency, µM (titrated, usually from 114 µM), without a hit: at the top dose activity change, negative = inhibition, most hits filed as inhibitors; 360,000 compounds, 4.4% hits; note: % is set by controls: 0 for no effect and ±100 for the full control effect; nearly all actives have a fitted effect of over 60% in size
Target sequence (Q9UIF8 whole entry, looked up): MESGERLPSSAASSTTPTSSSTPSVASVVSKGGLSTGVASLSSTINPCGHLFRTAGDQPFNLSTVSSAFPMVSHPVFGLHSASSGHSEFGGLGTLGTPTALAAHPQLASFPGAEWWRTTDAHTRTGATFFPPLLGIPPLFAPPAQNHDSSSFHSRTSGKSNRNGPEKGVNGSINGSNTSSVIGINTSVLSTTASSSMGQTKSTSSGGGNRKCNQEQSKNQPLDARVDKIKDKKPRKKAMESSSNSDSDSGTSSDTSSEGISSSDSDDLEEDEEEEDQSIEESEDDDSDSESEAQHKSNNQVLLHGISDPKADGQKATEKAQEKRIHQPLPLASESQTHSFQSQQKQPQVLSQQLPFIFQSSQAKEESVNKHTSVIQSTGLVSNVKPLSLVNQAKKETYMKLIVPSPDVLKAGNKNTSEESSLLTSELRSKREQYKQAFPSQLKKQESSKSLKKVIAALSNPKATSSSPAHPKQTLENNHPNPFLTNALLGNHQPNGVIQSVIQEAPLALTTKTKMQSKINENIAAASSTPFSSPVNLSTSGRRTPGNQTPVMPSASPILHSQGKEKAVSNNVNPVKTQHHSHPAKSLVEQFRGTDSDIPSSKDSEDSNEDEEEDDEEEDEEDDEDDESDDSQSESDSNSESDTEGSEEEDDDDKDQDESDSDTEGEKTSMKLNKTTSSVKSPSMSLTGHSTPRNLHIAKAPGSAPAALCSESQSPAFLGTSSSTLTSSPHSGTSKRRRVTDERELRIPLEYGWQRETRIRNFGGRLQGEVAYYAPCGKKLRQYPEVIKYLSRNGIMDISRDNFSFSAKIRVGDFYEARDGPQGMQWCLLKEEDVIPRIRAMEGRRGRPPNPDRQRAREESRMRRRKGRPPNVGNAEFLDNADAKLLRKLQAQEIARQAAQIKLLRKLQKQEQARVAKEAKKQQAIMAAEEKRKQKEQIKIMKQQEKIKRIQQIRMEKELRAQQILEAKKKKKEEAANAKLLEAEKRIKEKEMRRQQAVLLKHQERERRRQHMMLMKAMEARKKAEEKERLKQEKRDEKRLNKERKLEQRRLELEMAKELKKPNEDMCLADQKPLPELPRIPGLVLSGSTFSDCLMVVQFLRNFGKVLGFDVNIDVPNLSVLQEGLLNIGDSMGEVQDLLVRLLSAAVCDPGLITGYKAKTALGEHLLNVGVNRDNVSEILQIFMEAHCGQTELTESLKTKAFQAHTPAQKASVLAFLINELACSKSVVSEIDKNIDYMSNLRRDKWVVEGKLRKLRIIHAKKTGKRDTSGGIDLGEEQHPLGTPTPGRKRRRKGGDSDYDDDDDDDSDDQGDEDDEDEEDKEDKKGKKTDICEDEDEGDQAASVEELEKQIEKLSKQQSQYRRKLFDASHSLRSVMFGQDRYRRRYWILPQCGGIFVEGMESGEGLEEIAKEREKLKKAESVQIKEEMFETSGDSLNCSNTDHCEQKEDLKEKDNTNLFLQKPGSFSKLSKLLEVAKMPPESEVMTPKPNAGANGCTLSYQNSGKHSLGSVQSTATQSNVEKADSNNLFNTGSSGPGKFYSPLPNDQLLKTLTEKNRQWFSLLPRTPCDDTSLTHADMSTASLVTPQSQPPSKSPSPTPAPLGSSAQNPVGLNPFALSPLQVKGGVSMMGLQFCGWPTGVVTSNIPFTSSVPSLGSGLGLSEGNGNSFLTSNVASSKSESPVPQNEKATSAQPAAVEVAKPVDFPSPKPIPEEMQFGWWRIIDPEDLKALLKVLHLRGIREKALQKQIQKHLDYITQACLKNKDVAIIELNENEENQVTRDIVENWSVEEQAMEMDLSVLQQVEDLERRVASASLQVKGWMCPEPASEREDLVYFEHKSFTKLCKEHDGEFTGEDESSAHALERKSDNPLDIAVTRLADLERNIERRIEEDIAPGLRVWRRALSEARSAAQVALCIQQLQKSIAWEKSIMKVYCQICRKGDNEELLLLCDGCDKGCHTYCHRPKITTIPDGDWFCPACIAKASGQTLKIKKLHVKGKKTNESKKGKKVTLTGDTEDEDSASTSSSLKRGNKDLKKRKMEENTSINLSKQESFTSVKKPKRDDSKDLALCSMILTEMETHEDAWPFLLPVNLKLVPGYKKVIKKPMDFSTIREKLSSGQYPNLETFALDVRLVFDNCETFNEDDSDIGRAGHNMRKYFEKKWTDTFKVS
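BAZ2B 50 nM plus b-H3(5-23)K14Ac 50 nM, PBS pH 7.4/0.01% Tween-20, 30 min RT; compound added (max 110 uM), 30 min RT; streptavidin donor/Ni-chelate acceptor beads 10 ug/mL final, 20 min dark; AlphaScreen read.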
* marks the source's active call; other numbers are inactive results; ? = inconclusive; . = no result given; ! = not confirmed by another sample; [ ] = dose if it differs, or a comment. Calls come from the whole dose curve; as a rule, active = well fitted curve in the direction sought with a large enough effect; inconclusive = small, poorly fitted or top-dose-only effect, or another doubt; inactive = no such curve, though single readings can be large; an effect the other way counts as inactive or inconclusive. Potency is the fitted concentration of half-maximal effect.

SMILES	Sfp inh	G9a block	L3MBTL1 inh	JMJD2A Tudor	HP1b chromo inh	BAZ2B inh
CN(C)c1ccc(C(CNC(=O)c2ccc(-c3ccccc3)cc2)N2CCOCC2)cc1 (stereo unspecified)	.	14.1µM*	-9.5%	.	.	35.5µM*
COc1ccc(-c2c(C#N)c(SCC(=O)Nc3ccc(Br)cc3)nc(C)c2C(=O)Nc2ccccc2)cc1	.	-4.9%[59 µM]	.	-7.5%	34.2%	0.9%
COc1cccc(-c2csc(NC(=O)Oc3ccccc3)n2)c1	-2.2%	-2.4%	-14.5%	89.1µM*	?	?
C=CCc1cc(OC)ccc1OCCCCn1cncn1	?	28.2µM*	-6.8%	5.62µM*	?	50.1µM*
NC(N)=NCCC[C@H](N)C(=O)NCC(=O)N[C@@H](CC(=O)O)C(=O)O	-5.1%	.	.	.	.	.
CC(=O)CSc1nnc(CN2C(=O)CSc3ccc(C(F)(F)F)cc32)n1C	-4.5%	44.7µM*	4.5%	-12.8%	36.7%	-1.5%
Cn1c(=O)n(C)c2cc(N3CCCCC3)c(NC(=O)c3ccccc3)cc21	-0.3%	19.3%	.	-12.5%	13.6%	50.1µM*
CCN(CC)C(=O)Cn1nnc2sc(-c3ccccc3)cc2c1=O	.	6.6%[59 µM]	.	-24.2%	21.2%	-21.9%
Cc1ccc(C2=NN=C(NC(=O)CSc3nnc4c5ccccc5n(C)c4n3)SC2)cc1	3.1%	44.7µM*	-28.4%	?	15.0%	-9.8%
CC(C)n1cnc2c(=S)nc[nH]c21	8.91µM*	0.794µM*	6.4%	?	38.9%	50.1µM*
O=C(NCCNCc1cccs1)c1ccccc1F	-23.9%	6.31µM*	-1.0%	3.55µM*	?	50.1µM*
Cc1ccc(Cl)cc1N1CCN(C(=O)C2CCN(S(=O)(=O)c3cn(C)cn3)CC2)CC1	.	19.7%[59 µM]	.	-14.9%	5.5%	-12.5%
CC1CC(C)(C)NC(=S)O1 (stereo unspecified)	-6.5%	79.4µM*!	-2.6%	-7.7%	1.7%	-7.5%
Cc1ccccc1C(=O)Nc1ccc(C(=O)O)cc1NC(=O)c1ccccc1C	16.2%	-3.7%	.	-15.1%	28.6%	-3.7%
Cc1ccc(S(=O)(=O)Nc2cc(Br)cc3cccnc23)cc1	.	.	.	1.4%	57.5%	.
COc1ccc(-c2nn[nH]n2)cc1OC	11.8%	-40.6%	.	-13.1%	30.8%	?
CN(CC(=O)N1CC=C(c2ccccc2)CC1)S(=O)(=O)c1ccc2c(c1)c(=O)n(C)c(=O)n2C	-13.7%	44.7µM*	.	-16.6%	43.2%	11.3%
O=C1CC[C@@H](C(=O)N[C@@H](Cc2cnc[nH]2)C(=O)N[C@@H](Cc2c[nH]c3ccccc23)C(=O)N[C@@H](CO)C(=O)N[C@@H](Cc2ccc(O)cc2)C(=O)O)N1	27.0%	.	.	.	.	.
COc1ccc(-c2sc3ccc(N4CCOCC4)cc3c2C#CC(C)(C)O)cc1	.	-2.3%[0.501 µM]	0.5%	?	26.9%	50.1µM*
COc1ccc(/C=C\c2onc(C)c2S(=O)(=O)N2CCC(C(=O)Nc3ccccc3OC)CC2)cc1	.	-22.6%[59 µM]	.	-10.3%	20.5%	.
O=C(O)c1ccc(-c2ccccc2)[nH]c1=O	3.1%	56.2µM*	.	-16.9%[11.4 µM]	5.2%	-32.9%
COC(=O)[C@@H]1CCCN1C(=O)[C@H]1C[C@@H]1[C@H](NC(=O)OCc1ccccc1)c1ccccc1	5.8%	.	.	.	.	.
O=C(NCc1cccnc1)NC1(C(F)(F)F)Oc2ccc(Cl)cc2O1 (stereo unspecified)	0.3%	31.6µM*	5.9%	-9.7%	41.4%	5.9%
COc1ccc2c(c1OC)C(=O)N(c1cccc(/C=C/C(=O)O)c1)C2	4.5%	11.9%	.	-9.6%	21.2%	-1.3%
NC(=O)N/N=C/c1c(Sc2nnnn2-c2ccccc2)nc2ccccn2c1=O	-23.3%	50.1µM*	-0.5%	-0.7%	43.5%	1.6%
O=C(NCC1CCCO1)C(=O)N/N=C/c1ccc(O)c(Cl)c1 (stereo unspecified)	8.2%	21.1%	3.5%	-5.9%	1.6%	2.9%
S=c1[nH]nc(Cc2sc(-c3ccccc3)nc2-c2ccccc2)o1	6.4%	28.2µM*	.	-31.9%	1.5%	?
COc1ccc(C(c2nnnn2C2CCCC2)N2CCc3ccccc3C2)cc1OC (stereo unspecified)	-16.8%	-5.6%[59 µM]	-1.7%	-32.6%	28.6%	?
O=S(=O)(c1ccc2c(c1)OCCO2)N1CCN(S(=O)(=O)c2c(F)ccc(O)c2F)CC1	.	.	.	-13.7%	.	.
